PubChem BioAssay AID588800 (Johns Hopkins Ion Channel Center, 2011)
The source made the active and inactive calls.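 Rule for the calls: active = peak inhibition of the KCNQ2 potassium channel above 30% at some tested dose, plus a fitted dose response curve; inactive = no inhibition at any dose, or no curve.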

Target: Potassium voltage-gated channel subfamily KQT member 2 (Rattus norvegicus) (UniProt O88943)
Assay: rat KCNQ2 channel inhibition, SAR follow-up, selectivity assay for KCNK9 inhibitor project, cell-based, FluxOR thallium flux, CRC set 2 (AID 588800)
Conditions: KCNQ2-expressing cells; series mostly up to 30 µM

Sequence of Potassium voltage-gated channel subfamily KQT member 2 (Rattus norvegicus) (O88943 whole entry, looked up): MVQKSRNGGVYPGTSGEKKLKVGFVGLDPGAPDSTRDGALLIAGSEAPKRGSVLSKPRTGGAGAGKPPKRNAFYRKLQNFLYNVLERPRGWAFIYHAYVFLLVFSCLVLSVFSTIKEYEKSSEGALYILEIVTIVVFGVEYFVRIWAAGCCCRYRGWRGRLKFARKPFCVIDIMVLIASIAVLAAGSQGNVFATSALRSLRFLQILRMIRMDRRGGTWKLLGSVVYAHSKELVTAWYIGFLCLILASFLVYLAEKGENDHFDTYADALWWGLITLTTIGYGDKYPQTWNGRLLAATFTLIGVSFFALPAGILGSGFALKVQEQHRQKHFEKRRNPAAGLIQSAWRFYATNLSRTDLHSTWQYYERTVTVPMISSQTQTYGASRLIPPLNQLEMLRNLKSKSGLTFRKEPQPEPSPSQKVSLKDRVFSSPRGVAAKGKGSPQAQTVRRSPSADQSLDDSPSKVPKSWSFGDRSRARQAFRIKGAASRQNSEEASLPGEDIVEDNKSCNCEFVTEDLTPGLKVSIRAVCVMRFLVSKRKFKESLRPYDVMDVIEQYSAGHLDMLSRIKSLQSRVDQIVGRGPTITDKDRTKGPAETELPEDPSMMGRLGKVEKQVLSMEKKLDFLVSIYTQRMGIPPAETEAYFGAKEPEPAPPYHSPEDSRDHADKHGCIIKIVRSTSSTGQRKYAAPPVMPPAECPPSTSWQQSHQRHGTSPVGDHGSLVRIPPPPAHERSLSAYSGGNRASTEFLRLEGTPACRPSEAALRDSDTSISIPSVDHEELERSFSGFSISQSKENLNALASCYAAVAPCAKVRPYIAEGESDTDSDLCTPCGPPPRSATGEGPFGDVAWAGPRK

outcome, inactive:
CCOc1ccccc1NC(=O)c1cccc(NC(=O)c2cccc(OC)c2)c1
O=C(Nc1cccc(NC(=O)c2ccsc2)c1)c1ccccc1
O=C(Nc1cccc(NC(=O)c2ccc(F)cc2)c1)c1ccccc1
COc1ccc(-c2n[nH]c(=S)n2C(C)C2CC3CCC2C3)cc1 (stereo not given)
CC(c1ccco1)n1c(-c2ccoc2)n[nH]c1=S (stereo not given)
CC(C1CC2CCC1C2)n1c(-c2ccsc2)n[nH]c1=S (stereo not given)
CCOc1ccccc1C(=O)Nc1cccc(NC(=O)c2cccc(C)c2)c1
CCOc1ccccc1NC(=O)c1cccc(NC(=O)C2CCCC2)c1
Cc1cccc(C(=O)Nc2cccc(NC(=O)c3ccc(C(C)(C)C)cc3)c2)c1
COc1ccccc1NC(=O)c1cccc(NC(=O)c2ccccc2OC)c1
Cc1cccc(C(=O)Nc2cccc(NC(=O)c3cccc(C)c3)c2)c1
CCOc1ccccc1NC(=O)c1cccc(NC(=O)C2CC2)c1
COc1ccccc1C(=O)Nc1cccc(NC(=O)c2ccccc2C)c1
Cc1cccc(C(=O)Nc2cccc(NC(=O)c3ccccc3Cl)c2)c1
S=c1[nH]nc(-c2ccco2)n1CC1CCCCC1
CC(C1CC2CCC1C2)n1c(-c2ccc(Cl)cc2)n[nH]c1=S (stereo not given)
CCOc1ccccc1NC(=O)c1cccc(NC(=O)c2ccccc2C)c1
CCOc1ccc(NC(=O)c2cccc(NC(=O)C3CCCC3)c2)cc1
Cc1cccc(C(=O)Nc2ccccc2NC(=O)c2ccccc2)c1
Cc1cccc(C(=O)Nc2cccc(NC(=O)c3ccccc3C)c2)c1
COc1ccc(C(=O)Nc2cccc(NC(=O)c3ccccc3)c2)cc1
CC(c1ccccc1)n1c(-c2ccco2)n[nH]c1=S (stereo not given)
CCOc1ccccc1NC(=O)c1cccc(NC(=O)c2cccc(Cl)c2)c1
CCOc1ccccc1NC(=O)c1cccc(NC(=O)c2ccccc2Cl)c1
CCOc1ccccc1C(=O)Nc1cccc(NC(=O)c2ccccc2OC)c1
CCOc1ccccc1NC(=O)c1cccc(NC(=O)CC2CCCCC2)c1
CCOc1ccccc1NC(=O)c1cccc(NC(=O)CC2CCCC2)c1
COc1ccccc1NC(=O)c1cccc(NC(=O)CC2CCCC2)c1
CCOc1cccc(NC(=O)c2cccc(NC(=O)C3CCCC3)c2)c1
CCOc1ccccc1NC(=O)c1cccc(NC(=O)c2ccccc2OC(F)(F)F)c1
O=C(Nc1cccc(NC(=O)c2cccnc2)c1)c1ccccc1
CCOc1ccccc1NC(=O)c1cccc(NC(=O)c2ccc(C)cc2)c1
CCOc1ccccc1C(=O)Nc1cccc(NC(=O)C2CCCC2)c1
COc1cccc(-c2n[nH]c(=S)n2C(C)C2CC3CCC2C3)c1 (stereo not given)
COc1ccccc1C(=O)Nc1cccc(NC(=O)c2ccccc2OC)c1
